A short description of assay [1]: AP1 Signaling Pathway (AID 357; active = well fitted curve in either direction with a large enough effect, not every such curve was filed as active;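 also: ME-180 reporter cells stimulated with EGF at its EC50 level; % is scaled to controls: 0 for no effect and ±100 for the full control effect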). Summed up: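 Read-out was the 460nm/530nm emission ratio (excitation 405nm) after CCF4 loading for 2.5 hours at room temperature. Cells carried an AP-1-driven beta-lactamase reporter, were stimulated with EC50 EGF plus compound for 5 hours, and AC50 values came from titrations.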
The target in assay [2] is Cytochrome P450 1A2 (Homo sapiens) (UniProt P05177). The experiment in a line: p450-cyp1a2 (AID 410; calls by dose curve; also: potency is read from the fitted curve at half-maximal effect;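 as to activity change, negative = inhibition: -100% = full effect of reference inhibitor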). Summed up: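 20nM CYP1A2, 100uM Luciferin-ME (=Km), 100mM KPO4; cpd 10 min RT; +NADPH regen, 60 min RT; stop/detect 20 min; luminescence. Normalized to furafylline 57 uM = full inhibition.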
Cytochrome P450 1A2 (Homo sapiens), sequence (P05177 whole entry, looked up): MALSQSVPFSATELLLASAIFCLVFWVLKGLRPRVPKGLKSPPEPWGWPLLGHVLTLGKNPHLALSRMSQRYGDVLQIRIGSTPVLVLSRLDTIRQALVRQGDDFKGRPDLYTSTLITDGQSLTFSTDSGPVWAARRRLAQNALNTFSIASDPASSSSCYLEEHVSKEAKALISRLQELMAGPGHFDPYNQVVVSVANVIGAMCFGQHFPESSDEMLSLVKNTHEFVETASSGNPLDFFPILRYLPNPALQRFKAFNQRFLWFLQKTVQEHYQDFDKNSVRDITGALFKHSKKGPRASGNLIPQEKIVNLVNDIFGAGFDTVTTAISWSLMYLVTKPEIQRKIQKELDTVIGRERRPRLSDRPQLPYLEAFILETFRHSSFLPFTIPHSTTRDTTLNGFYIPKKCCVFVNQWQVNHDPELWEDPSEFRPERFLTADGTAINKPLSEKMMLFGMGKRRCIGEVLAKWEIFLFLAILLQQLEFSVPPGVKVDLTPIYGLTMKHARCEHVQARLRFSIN
Assay [3] in a line: NFAT Signaling Pathway (AID 444; active = well fitted curve in either direction with a large enough effect, not every such curve was filed as active;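 also: carbachol stimulus at about its EC50 of 1 µM final; % is scaled to controls: 0 for no effect and ±100 for the full control effect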). Conditions: Jurkat NFAT-bla M1, carbachol, beta-lactamase ratio, 5 h; at 17.2 µM (top of the series) unless noted. The gist of the method: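 Read-out: CCF4 FRET ratio (460 nm/530 nm) after 1 h RT dye loading, used for %activity and AC50 from titration series. Cells: Jurkat NFAT-β-lactamase/M1 line, treated with compound plus 1 uM carbachol for 5 h, 37 °C.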

Assay [4] is described as follows: Stat Signaling Pathway (AID 446; active = well fitted curve in either direction with a large enough effect, not every such curve was filed as active;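 also: ME-180 cervical cancer cells given 40 pM IL-6 alongside compound; SIE-controlled beta-lactamase reporter measured as 460/530 nm FRET emission ratio; % is scaled to controls: 0 for no effect and ±100 for the full control effect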). Summed up: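 Overnight-plated ME-180 cells bearing a STAT Inducible Element beta-lactamase reporter; 5 h co-exposure to compound and 40 pM IL-6; values normalized to 300 pM IL-6 and 125 nM JAK inhibitor controls.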
Assay [5] deals with Glucocorticoid receptor (Homo sapiens) (UniProt P04150). Kind of assay: GR-GFP Redistribution (AID 450;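 active = compounds whose dose series gives a full or clear partial fitted curve of increased nuclear translocation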; also: potency is read from the fitted curve at half-maximal effect). Conditions: U2OS GR-GFP nuclear translocation, laser cytometry, 2 h.
Glucocorticoid receptor (Homo sapiens), sequence (P04150 whole entry, looked up): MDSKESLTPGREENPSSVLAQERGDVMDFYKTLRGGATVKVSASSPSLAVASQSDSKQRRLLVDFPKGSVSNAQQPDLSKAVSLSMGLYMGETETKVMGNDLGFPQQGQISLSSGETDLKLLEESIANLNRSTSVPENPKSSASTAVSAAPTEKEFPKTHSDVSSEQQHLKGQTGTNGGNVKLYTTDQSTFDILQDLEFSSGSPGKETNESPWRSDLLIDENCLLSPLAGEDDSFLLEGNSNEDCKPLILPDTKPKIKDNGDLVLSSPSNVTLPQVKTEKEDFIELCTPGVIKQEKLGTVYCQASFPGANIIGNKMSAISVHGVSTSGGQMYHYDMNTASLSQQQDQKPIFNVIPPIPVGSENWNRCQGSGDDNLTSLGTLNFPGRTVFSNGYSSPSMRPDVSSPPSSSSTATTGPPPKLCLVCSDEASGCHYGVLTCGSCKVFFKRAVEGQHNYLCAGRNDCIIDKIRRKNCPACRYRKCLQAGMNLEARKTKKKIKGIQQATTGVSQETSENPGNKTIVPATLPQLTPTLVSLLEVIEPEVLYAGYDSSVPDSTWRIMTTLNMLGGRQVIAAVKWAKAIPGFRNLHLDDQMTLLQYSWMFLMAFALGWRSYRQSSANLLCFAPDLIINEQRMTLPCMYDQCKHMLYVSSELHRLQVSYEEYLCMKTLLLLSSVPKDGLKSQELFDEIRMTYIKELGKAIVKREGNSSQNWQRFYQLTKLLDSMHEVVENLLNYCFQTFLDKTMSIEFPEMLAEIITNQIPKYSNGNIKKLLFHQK
The target is the same in assay [6]. The experiment in a line: GR-EFC Redistribution (AID 451; calls by dose curve; also: potency is read from the fitted curve at half-maximal effect). The following applies: CHO-K1 GR-EFC translocation, beta-gal luminescence, 2 h. The gist of the method:
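Translocation of GR-ED fusion to nuclear EA restores b-gal, read by luminescence after 1 h room-temperature detection. Engineered CHO-K1 biosensor cells, 1,000/well, exposed 2 h at 37 C to titrations up to 46 uM final.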

The target of assay [7] is Mitogen-activated protein kinase 10 (Mus musculus) (UniProt Q61831). Kind of assay: JNK3 AlphaScreen Assay (AID 530; active = well fitted curve in either direction with a large enough effect, not every such curve was filed as active;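 also: kinase came from lysate of stimulated human HepG2 cells; signal reports phosphorylation of biotinylated GST-cJun 1-79 at Ser73 with 10 µM ATP; % is scaled to controls: 0 for no effect and ±100 for the full control effect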). Summed up:
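Kinase buffer: 20 mM Tris-HCl pH 7.6, 10 mM MgCl2, 1 mM DTT, 0.1 mM Na3VO4, 0.01% Tween-20; ATP 10 uM. Substrate biotin-GST-cJun(1-79), enzyme from activated HepG2 lysates. Detection by Ser73 phospho-antibody AlphaScreen.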

For assay [8], the target named is 3',5'-cyclic-AMP phosphodiesterase 4B (Homo sapiens) (UniProt Q07343). The experiment in a line: qHTS Assay for Inhibitors of PDE-IV (AID 607; active = well fitted activation curve with a large enough effect in the main read-out, with a control signal flat, not every such curve was filed as active; also: % of control where 0% means no effect). The gist of the method: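 Live HEK293 cells with a modified cyclic nucleotide-gated (CNG) channel report intracellular cAMP via membrane-potential dye fluorescence (ex 535/em 590 nm). Endogenous PDE-IV was targeted. Compounds were tested at up to 22.9 uM final; RO 20-1724 100 uM served as control.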
3',5'-cyclic-AMP phosphodiesterase 4B (Homo sapiens), sequence (Q07343 whole entry, looked up): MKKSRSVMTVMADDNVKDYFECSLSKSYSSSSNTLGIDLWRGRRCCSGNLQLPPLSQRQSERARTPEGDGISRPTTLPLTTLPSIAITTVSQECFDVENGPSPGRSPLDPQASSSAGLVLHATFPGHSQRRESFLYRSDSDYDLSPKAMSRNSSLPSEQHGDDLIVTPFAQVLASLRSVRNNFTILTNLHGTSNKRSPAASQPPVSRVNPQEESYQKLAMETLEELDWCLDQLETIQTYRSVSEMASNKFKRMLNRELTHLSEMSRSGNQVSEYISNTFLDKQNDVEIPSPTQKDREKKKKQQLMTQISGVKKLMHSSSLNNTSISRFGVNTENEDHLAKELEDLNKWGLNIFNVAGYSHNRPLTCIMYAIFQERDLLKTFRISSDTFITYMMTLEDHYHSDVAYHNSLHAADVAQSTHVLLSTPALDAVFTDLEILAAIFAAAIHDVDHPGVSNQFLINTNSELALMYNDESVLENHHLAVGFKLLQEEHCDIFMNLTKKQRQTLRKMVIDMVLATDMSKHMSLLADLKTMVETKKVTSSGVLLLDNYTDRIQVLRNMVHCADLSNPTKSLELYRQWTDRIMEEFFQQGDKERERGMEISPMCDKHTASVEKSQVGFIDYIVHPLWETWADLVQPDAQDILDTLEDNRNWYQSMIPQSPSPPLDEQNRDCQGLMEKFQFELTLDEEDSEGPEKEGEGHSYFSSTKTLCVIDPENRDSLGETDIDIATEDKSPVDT
Background: In qHTS, concentration-response curves come from the screen itself.

A short description of assay [9]: qHTS Assay for Lipid Storage Modulators (AID 1519; calls by dose curve). Conditions: Drosophila S3 cells, BODIPY lipid droplet/cell ratio, laser cytometry, cells loaded with oleic acid; for activity change, negative = inhibition: at 25.7 µM (top of the series). Summed up:
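Cells seeded at 5,000 per well were treated with compounds over a concentration series and loaded with oleic acid (400 uM, as added). Lipid droplet fluorescence (488 nm excitation, 500-530 nm channel) was read by laser-scanning cytometry and normalized to 20 uM Triacsin C.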

Assay [10] concerns the target Ubiquitin carboxyl-terminal hydrolase 1 (Homo sapiens) (UniProt O94782). Kind of assay: Inhibitors of USP1/UAF1: Pilot qHTS (AID 504865).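 Also: rhodamine fluorescence freed from ubiquitin-rhodamine substrate followed over time; top concentration of the series differs between compounds; % is scaled to controls: 0 for no effect and ±100 for the full control effect; nearly all actives have a fitted effect of over 35% in size.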 The gist of the method:
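1nM USP1/UAF1 + cpd, 15 min RT; start w/ Ub-Rho 150nM final; kinetic FL 480/540 nm, 6 reads q60 s. Buffer 50mM HEPES pH 7.8, 0.5mM EDTA, 1mM TCEP, 0.01% Tween-20, 0.1 mg/ml BSA.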

The nature of assay [11]: S16 Schwann cell viability assay (CellTiter-Glo assay) (AID 624031).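 Also: native untransfected S16 rat Schwann cells; cellular ATP luminescence as a viability measure; plate controls were DMSO-treated cells for no effect and cell-free wells for full effect; nearly all actives have a fitted effect of over 70% in size.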 Summed up: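 Parental S16 cells, 24 h compound, 37 °C. ATP-luminescence viability; DMSO = 0% activity, empty wells as reference; curves classified by fit quality and efficacy.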
The nature of assay [12]: S16 Schwann cell PMP22 intronic element firefly luciferase assay (AID 624032).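 Also: plate controls were DMSO for no effect and PTC124 positive control mean for full effect; nearly all actives have a fitted effect of over 30% in size.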 The gist of the method:
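Luciferase reporter of PMP22 intronic-element expression in stably transfected S16 rat Schwann cells, read by ONE-Glo luminescence after 24 h compound exposure at 37 C. Activity scaled between DMSO (0%) and positive-control PTC124; concentration-effect curves quality-classified.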

A short description of assay [13]: qHTS profiling for inhibitors of Plasmodium falciparum proliferation (AID 504749).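 Also: 0% = DMSO vehicle and full inhibition = artemisinin control; nearly all actives have a fitted effect of over 60% in size.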 Conditions: P. falciparum in erythrocytes, SYBR Green DNA, 72 h, at 12.8 µM (top of the series). Summed up: (§1)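 In a 72 h erythrocytic culture (37 C, humidified, 5% CO2) at 2.5% hematocrit and 0.3% starting parasitemia, compounds were tested; SYBR Green I in detergent lysis buffer stained parasite DNA overnight.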

The test system of assay [14] is 3D7. The description is as above. Conditions: P. falciparum in erythrocytes, SYBR Green DNA, 72 h; series mostly up to 12.8 µM. The gist of the method:
as §1

The test system of assay [15] is AS120. Described as above. The following applies: P. falciparum in erythrocytes, SYBR Green DNA, 72 h; series mostly up to 12.8 µM. The gist of the method:
as §1

In assay [16] the test system is ATS189. Described as above. Conditions: P. falciparum in erythrocytes, SYBR Green DNA, 72 h; series mostly up to 12.8 µM. Summed up: as §1
The subject of assay [17] is CP217. The assay is described as above. Conditions: P. falciparum in erythrocytes, SYBR Green DNA, 72 h; series mostly up to 12.8 µM. The gist of the method:
as §1

In assay [18] the test system is CP247. The description is as above. The following applies: P. falciparum in erythrocytes, SYBR Green DNA, 72 h; series mostly up to 12.8 µM. The gist of the method:
as §1

The subject of assay [19] is CP250. Described as above. Conditions: P. falciparum in erythrocytes, SYBR Green DNA, 72 h; series mostly up to 12.8 µM. The gist of the method: as §1
Assay [20] concerns SC27B. Described as above. The following applies: P. falciparum in erythrocytes, SYBR Green DNA, 72 h; series mostly up to 12.8 µM. The gist of the method: as §1
Where [21] appears, read: measured here: cell count channel max response.
Setting [22] is: measured here: lipid channel max response.

Records with an inconclusive call do not appear. The source made the active and inactive calls. Unless noted, calls follow the shape of the dose curve; as a rule, active = well fitted curve in the direction sought with a large enough effect; inconclusive = small, poorly fitted or top-dose-only effect, or another doubt; inactive = no such curve, though single readings can be large; an effect the other way counts as inactive or inconclusive.

Ubiquitin carboxyl-terminal hydrolase 1 (Homo sapiens), sequence (O94782 whole entry, looked up): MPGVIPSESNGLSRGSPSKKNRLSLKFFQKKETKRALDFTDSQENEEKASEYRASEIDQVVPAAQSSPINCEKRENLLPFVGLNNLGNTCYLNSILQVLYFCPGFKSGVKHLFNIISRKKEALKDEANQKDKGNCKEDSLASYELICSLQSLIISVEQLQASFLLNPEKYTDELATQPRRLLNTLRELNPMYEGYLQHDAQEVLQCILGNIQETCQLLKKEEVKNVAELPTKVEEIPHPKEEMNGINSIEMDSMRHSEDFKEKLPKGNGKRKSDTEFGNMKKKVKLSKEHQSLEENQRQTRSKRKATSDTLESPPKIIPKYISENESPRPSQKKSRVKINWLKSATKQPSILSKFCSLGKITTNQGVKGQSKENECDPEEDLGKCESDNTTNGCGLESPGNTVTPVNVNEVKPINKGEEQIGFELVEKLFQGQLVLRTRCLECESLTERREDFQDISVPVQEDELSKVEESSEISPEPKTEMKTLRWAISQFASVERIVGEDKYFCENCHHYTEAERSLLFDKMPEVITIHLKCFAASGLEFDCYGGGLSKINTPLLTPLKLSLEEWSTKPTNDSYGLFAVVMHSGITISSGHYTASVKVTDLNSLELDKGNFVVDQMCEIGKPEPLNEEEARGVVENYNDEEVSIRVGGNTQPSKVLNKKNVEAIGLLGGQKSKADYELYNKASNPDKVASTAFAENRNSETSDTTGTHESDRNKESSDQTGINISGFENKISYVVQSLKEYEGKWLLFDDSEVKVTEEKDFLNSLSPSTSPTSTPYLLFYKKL

Consider `CC(C)(CS)C(=O)N1CCC[C@H]1C(=O)O`, for which the result in assay [1], in [4] and in assay [8] was inactive. Besides, the Potency entry in assay [2], in [7] and in assay [10] was “inactive” in each case. The values for the activity change, negative = inhibition in [3] and in assay [9] were -3.44% (inactive) and 1% (inactive), respectively. Besides, the Potency in assay [5] and in [6] was > 20.6 µM (inactive) throughout. Besides, the max response was 2.97% in assay [9] (setting [21]) and 4.64% in [9] (setting [22]).

Take `NS(=O)(=O)c1cc2c(cc1Cl)N[C@@H](CC1CCCC1)NS2(=O)=O`: the result in assay [1], in [4], in assay [8] and in [11] was inactive. Further, the Potency entry in [2], in assay [7], in [10], in assay [12], in assay [14] and in assay [15] was “inactive” throughout. Further, the Potency entry in [16], in assay [17], in assay [18], in assay [19] and in [20] was “inactive” in each case. Also, the activity change, negative = inhibition in assay [3] was -6.75% (inactive); in assay [9], -0.977% (inactive). The Potency in assay [5] and in assay [6] was > 20.6 µM (inactive) in each case. Also, the max response in [9] (setting [21]) was 1.17%; in [9] (setting [22]) it was 1.04%. In addition, the activity, negative = inhibition is -0.239% (inactive) in [13] (parasite line A) and 5.35% (inactive) in assay [13] (parasite line B).

As for `CC(=O)N(C[C@@H](C)C(=O)O)c1c(I)cc(I)c(N)c1I`, the molecule was called inactive in [1], in assay [4], in assay [8] and in assay [11]. Also, the Potency entry in [2], in assay [7], in assay [10], in assay [12], in assay [14] and in assay [15] was “inactive” throughout. The Potency result in [16], in assay [17], in assay [18], in [19] and in assay [20] was “inactive” each time. The activity change, negative = inhibition in assay [3] is -3.37% (inactive); in assay [9], 0.163% (inactive). The Potency in assay [5] and in assay [6] was > 20.6 µM (inactive) in each case. Further, the max response in assay [9] (setting [21]) was 2.03%; in assay [9] (setting [22]), 3.33%. In addition, the values for the activity, negative = inhibition in assay [13] (parasite line A) and in [13] (parasite line B) were 4.38% (inactive) and 4.5% (inactive), respectively.

Turning to `COc1c2c(nc3ccccc13)O[C@H]([C@@](C)(O)CO)C2`, the molecule was called inactive in assay [1], in assay [4] and in assay [8]. Besides, the Potency was 12.6 µM (active) in assay [2], > 20.6 µM (inactive) in [5] and > 20.6 µM (inactive) in assay [6]. Besides, the activity change, negative = inhibition is -17.9% (inactive) in assay [3] and 1.14% (inactive) in [9]. Besides, the Potency entry in assay [7] and in [10] was “inactive” throughout. Further, the max response in assay [9] (setting [21]) was -17.8%; in [9] (setting [22]), -15.2%.

For the molecule `CC[N+](CC)(CC)CC[C@](O)(c1ccccc1)C1CCCCC1`, the call in assay [1], in assay [4], in [8] and in assay [11] was inactive. The Potency result in assay [2], in assay [7], in [10], in [12], in [14] and in assay [15] was “inactive” in each case. Moreover, the Potency entry in assay [16], in [17], in assay [18], in [19] and in assay [20] was “inactive” each time. Besides, the results for the activity change, negative = inhibition in assay [3] and in assay [9] were -68.8% (active) and -1.33% (inactive), respectively. Also, the Potency in assay [5] and in assay [6] was > 20.6 µM (inactive) in each case. In addition, the max response in [9] (setting [21]) was -17.2%; in [9] (setting [22]), -19.8%. In addition, in [13] (parasite line B), the activity, negative = inhibition was -24.4% (inactive).

Source of the values: PubChem BioAssay (NCATS).
